An excerpt weighted towards active compounds, which were near 1.9% of everything screened.
PG9 Ab binder = binders of HIV-1 gp120 antibody PG9, primary screen, biochemical, TR-FRET; HIV-1 gp120 / PG9 antibody interaction; TR-FRET gp120-PG9 antibody binding; inhibition, % at 6.7 µM; hit rate 0.43% among 360,000; in the data active = inhibition above about 8.5%
ZTA counter = counter-screen for EBNA-1 inhibitors: inhibitors of Epstein-Barr virus ZTA; inhibition, % at 11 µM; AID 2234; P03206; hit rate 0.15% among 320,000; ZTA-DNA binding, fluorescence polarization; in the data active = inhibition above about 33%
Target sequence (P03206 whole entry, looked up): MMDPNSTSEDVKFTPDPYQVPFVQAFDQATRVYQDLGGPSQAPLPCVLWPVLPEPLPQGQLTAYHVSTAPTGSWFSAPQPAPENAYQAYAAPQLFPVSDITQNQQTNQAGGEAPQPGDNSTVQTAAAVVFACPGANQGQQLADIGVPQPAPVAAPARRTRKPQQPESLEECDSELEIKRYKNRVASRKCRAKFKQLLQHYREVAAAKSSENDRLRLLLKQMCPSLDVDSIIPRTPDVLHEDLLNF
p47phox inh = p47phox/p22phox peptide binding inhibitors, primary screen, biochemical, uHTS, NADPH oxidase regulatory subunit | Neutrophil cytosol factor 1 (Homo sapiens), P14598 | fluorescence polarization, 2 h | inhibition, % at 24.7 µM | hit rate 0.53% among 220,000 | AID 1274, 2008;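 active = inhibition above about 30%, limit read from the data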
Target sequence (P14598 whole entry, looked up): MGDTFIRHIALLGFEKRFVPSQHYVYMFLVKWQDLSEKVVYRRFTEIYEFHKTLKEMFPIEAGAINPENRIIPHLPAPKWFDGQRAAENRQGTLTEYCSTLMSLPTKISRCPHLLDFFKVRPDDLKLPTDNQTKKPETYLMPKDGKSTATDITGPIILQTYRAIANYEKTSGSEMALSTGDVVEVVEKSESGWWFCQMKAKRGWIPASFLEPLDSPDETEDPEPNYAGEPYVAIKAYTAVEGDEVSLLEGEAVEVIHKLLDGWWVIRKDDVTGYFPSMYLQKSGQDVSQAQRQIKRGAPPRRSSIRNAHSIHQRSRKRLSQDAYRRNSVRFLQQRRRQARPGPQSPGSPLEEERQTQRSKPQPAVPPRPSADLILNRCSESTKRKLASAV
EBNA-1 inh = EBNA-1 DNA-binding inhibitors, primary screen, biochemical, fluorescence polarization. inhibition, % at 14.8 µM. hit rate 0.34% among 300,000. AID 1950, 2009; in the data active = inhibition above about 28%
aDG glyco up = activators of alpha-DG glycosylation, primary screen, uHTS, Pro5-aDG cells, AlphaScreen | alpha-DG glycosylation AlphaScreen (IIH6); 0% Pro5, 100% B10-LARGE cell signal | activation, % at 10 µM | hit rate 0.22% among 360,000 | AID 624168, 2012;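 active = activation of at least 8% versus controls, or a plate z-score of at least 8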;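 note: Pro5 are CHO cells carrying HIG-tagged alpha-DG that lacks glycosylation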
Rev-erbA mod = modulators of Rev-erb alpha DNA binding, primary screen, biochemical, FITC-DNA, fluorescence polarization, uHTS; Rev-erbα–FITC-DNA binding, 90 min; hit rate 0.79% among 370,000; Nuclear receptor subfamily 1 group D member 1 (Homo sapiens), P20393; activity, % at 10 µM;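 active = activity above about 14%, limit read from the data; passing the limit was not always enough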
PG9 binder conf = binders of anti-gp120 antibody PG9, confirmation, biochemical, TR-FRET; shares compounds with PG9 Ab binder; TR-FRET PG9 antibody binding; inhibition, % at 6.7 µM; hit rate 90% among 1,500; AID 651571, 2012; in the data active = inhibition above about 9%
PGV04 Ab binding = binders of control antibody PGV04, counter-screen for PG9 antibody binder project, biochemical, TR-FRET, distinct HIV envelope site | shares compounds with PG9 Ab binder | AID 651604, 2012 | hit rate 95% among 1,500 | TR-FRET PGV04 antibody-gp120 binding | inhibition, % at 6.7 µM; in the data active = inhibition above about 9.5%
PG9 bind DR = small-molecule binders of antibody PG9, dose response, biochemical, TR-FRET, HIV-1 gp120 antibody; shares compounds with PG9 Ab binder; TR-FRET PG9 antibody-gp120 binding inhibition; IC50, µM; 95 tested, under 10 active; AID 651848, 2012; in the data active = IC50 below about 10 µM
PGV04 binding DR = binders of control antibody PGV04, dose response, counter-screen for PG9 antibody binder project, biochemical, TR-FRET, distinct HIV envelope site. shares compounds with PG9 Ab binder. TR-FRET binding to control antibody PGV04. IC50, µM. hit rate 20% among 95. AID 651937, 2012
PG126 DR counter = binders of control antibody PG126, dose response, counter-screen for PG9 antibody binder project, biochemical, TR-FRET, distinct HIV envelope site. shares compounds with PG9 Ab binder. TR-FRET binding to antibody PG126, counterscreen. IC50, µM. hit rate 20% among 95
Rev-erbA confirm = modulators of Rev-erb alpha DNA binding, confirmation, biochemical, FITC-DNA, fluorescence polarization, single point | shares compounds with Rev-erbA mod | 90 min | activation, % at 25 µM | hit rate 61% among 3,000;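 active = activation at or above a set limit, or at least 3 SD above the negative control mean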
RORg DNA counter = modulation of RORgamma DNA binding, dose response, counter-screen for Rev-erb alpha modulator project, biochemical, fluorescence polarization, FITC-DNA | shares compounds with Rev-erbA mod | purified RORgamma protein-FITC-DNA binding | IC50, µM | hit rate 8% among 910 | AID 1259320, 2017;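 active = Compounds whose fitted half-maximal concentration for disrupting protein-DNA binding is below 10 micromolar; the record names Rev-erb in its text, so the target is in doubt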
A number is an active result. Cut-off read from the data, not from the text of the source, unless noted: active = IC50 below about 9 µM; inactive = the rest.

Cc1cc(C)c2nc(-c3ccccn3)cc(C(=O)NCCc3ccc(S(N)(=O)=O)cc3)c2c1 was read as PG9 Ab binder 29.9, ZTA counter inactive, p47phox inh inactive, EBNA-1 inh inactive, aDG glyco up inactive, Rev-erbA mod inactive, PG9 binder conf 23.4 and PGV04 Ab binding 39.9.
Screening O=C(COC(=O)c1cc(Br)ccc1O)Nc1cccnc1Cl returned PG9 Ab binder 38, ZTA counter inactive, EBNA-1 inh inactive, aDG glyco up inactive, Rev-erbA mod 66, PG9 binder conf 13, PGV04 Ab binding 31, Rev-erbA confirm 39 and RORg DNA counter inactive.
`CN1CCN(c2ccc3c(c2)Oc2ccccc2CN(Cc2cn(Cc4ccc(F)cc4)nn2)S3(=O)=O)CC1` gave Rev-erbA mod inactive.
For COc1ccc(-c2c(C#N)c(N)nc(Sc3ccc(Cl)cc3)c2C#N)cc1 the results were PG9 Ab binder 31, ZTA counter inactive, p47phox inh inactive, EBNA-1 inh inactive, aDG glyco up inactive, Rev-erbA mod 83, PG9 binder conf 97, PGV04 Ab binding 95, PG9 bind DR 8.5, PGV04 binding DR 4.4, PG126 DR counter 4.9, Rev-erbA confirm 48 and RORg DNA counter inactive.
`O=C(Nc1nccs1)c1ccc(COc2ccccc2)o1` gave PG9 Ab binder 9.3, ZTA counter inactive, EBNA-1 inh inactive, aDG glyco up inactive, Rev-erbA mod inactive, PG9 binder conf 13 and PGV04 Ab binding 20.
N=C1C(c2nc3ccccc3s2)=C(O)CN1NC(=O)c1c[nH]c2ccccc12 was read as PG9 Ab binder 12, ZTA counter inactive, p47phox inh inactive, EBNA-1 inh inactive, aDG glyco up inactive, Rev-erbA mod 32, PG9 binder conf 22, PGV04 Ab binding 39, Rev-erbA confirm 51 and RORg DNA counter inactive.
Screening C[C@H]1[C@H](c2ccccc2)OC(O)([C@H](Cc2ccccc2)NC(=O)OC(C)(C)C)CN1C (stereo not given in full) returned Rev-erbA mod inactive.
For CCOC(=O)C1CCCCN1C(=O)[C@@H]1CC=C[C@@H]2CCN(c3ccccc3)C(=O)[C@@H]21 (stereo not given in full) the results were Rev-erbA mod inactive.
CCOc1ccc(OCCSc2nc3ccccc3c(=O)[nH]2)cc1 was read as PG9 Ab binder 39, ZTA counter inactive, p47phox inh inactive, EBNA-1 inh inactive, aDG glyco up inactive, Rev-erbA mod 26, PG9 binder conf 37, PGV04 Ab binding 52 and Rev-erbA confirm inactive.
COc1ccc2cc(OCC(=O)NNC(=O)Nc3ccc(F)cc3)ccc2c1 was read as PG9 Ab binder 23, ZTA counter inactive, EBNA-1 inh inactive, aDG glyco up inactive, Rev-erbA mod 42, PG9 binder conf 34, PGV04 Ab binding 45, Rev-erbA confirm 35 and RORg DNA counter 3.1.
`CC(=O)N1CCc2cc(Br)c(S(=O)(=O)NCc3ccc(Cl)cc3)cc21` gave Rev-erbA mod inactive.
Screening COc1ccc(C(C(=O)N(C)C2CCCC2)N(Cc2ccc(F)cc2)C(=O)c2cc(C)on2)cc1OC (stereo not given) returned Rev-erbA mod inactive.
For CCOC(=O)c1c(NC(=O)COC(=O)CCOc2ccccc2C)sc(C(=O)NC)c1C the results were PG9 Ab binder 31, ZTA counter inactive, EBNA-1 inh inactive, aDG glyco up inactive, Rev-erbA mod 72, PG9 binder conf 48, PGV04 Ab binding 57, Rev-erbA confirm 46 and RORg DNA counter inactive.
For O=C(CN1CCCCC1)Nc1c2c(nc3ccccc13)N(c1ccccc1)CC2 the results were PG9 Ab binder 48, ZTA counter inactive, p47phox inh inactive, EBNA-1 inh inactive, aDG glyco up inactive, Rev-erbA mod 109, PG9 binder conf 72, PGV04 Ab binding 79, Rev-erbA confirm 75 and RORg DNA counter inactive.
For Cc1sc2ncnc(N3CCC(C(=O)Nc4ccc(C#N)cc4)CC3)c2c1C the results were PG9 Ab binder 15, ZTA counter inactive, EBNA-1 inh inactive, aDG glyco up inactive, Rev-erbA mod 27, PG9 binder conf 16, PGV04 Ab binding 10, PG9 bind DR inactive, PGV04 binding DR 8.4, PG126 DR counter 8.7 and Rev-erbA confirm 19.
`Cc1ccc(-n2c(SCC(=O)NCc3ccco3)nc3sc4c(c3c2=O)CC(C)(C)SC4)cc1` gave PG9 Ab binder 16, ZTA counter inactive, p47phox inh inactive, EBNA-1 inh inactive, aDG glyco up inactive, Rev-erbA mod 71, PG9 binder conf 20, PGV04 Ab binding 32, Rev-erbA confirm 64 and RORg DNA counter 5.6.
`Nc1nc(Nc2ccccc2)nc(NCc2ccco2)c1[N+](=O)[O-]` gave PG9 Ab binder inactive, ZTA counter inactive, p47phox inh inactive, EBNA-1 inh inactive, aDG glyco up inactive and Rev-erbA mod inactive.
`CC1CCC2(CC1)CCC2NCc1ccc(Br)cc1` (stereo not given) gave Rev-erbA mod inactive.
CCCCNC(=O)C[C@H]1C[C@@]2(C(=O)OC)C(=C[C@H](C(C)(C)C)O[C@@H]2C)N(Cc2cccc3ccccc23)C1=O was read as Rev-erbA mod inactive.

Bioassay records as filed in PubChem.
